Eya2 inh: qHTS Assay for Inhibitors of the Phosphatase Activity of Eya2; Protein phosphatase EYA2 (Homo sapiens), O00167; recombinant Eya2, OMFP fluorescence dephosphorylation (OMFP is methylfluorescein phosphate); Potency, µM (titrated, usually from 76.9 µM), without a hit: top-dose activity, negative = inhibition, usual class: inhibitors; 330,000 compounds, 0.006% hits; AID 488837, 2010; further: potency means the concentration at half of the fitted maximal effect
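Eya2 (0.2 uM) preincubated 10 min at ambient with compound, then OMFP substrate added at 50 uM; 10 min reaction in 50 mM HEPES pH 7.5, 50 mM NaCl, 5 uM MgCl2, 0.05% BSA, 1 mM DTT. Fluorescence read at Ex 485/Em 525 nm.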
Apoferritin bind: qHTS Assay for Identification of Novel General Anesthetics. Potency, µM (titrated, usually from 77.5 µM), without a hit: at the highest dose activity change, negative = displacement, most hits filed as inhibitors. apoferritin/1-aminoanthracene competitive binding, fluorescence. 350,000 compounds, 0.074% hits. Ferritin light chain (Equus caballus), P02791; further: potency means the concentration at half of the fitted maximal effect; nearly all actives have a fitted effect of over 20% in size
Target sequence (P02791 2-175 limits assumed): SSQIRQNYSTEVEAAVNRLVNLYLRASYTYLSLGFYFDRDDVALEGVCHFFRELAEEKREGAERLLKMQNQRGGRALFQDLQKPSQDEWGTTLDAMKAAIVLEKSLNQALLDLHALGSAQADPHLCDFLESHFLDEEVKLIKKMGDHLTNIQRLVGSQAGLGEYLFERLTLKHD
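Steps: apoferritin (10 uM) was premixed with half-saturated 1-AMA in PBS, compounds were pin-transferred, plates stood 10 min at room temperature, fluorescence was read at 380/535 nm, and curves were fitted with a Hill equation.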
Six1-Eya2 inh: qHTS Assay for Inhibitors of the Six1/Eya2 Interaction; Homeobox protein SIX1 (Homo sapiens) + Protein phosphatase EYA2 (Homo sapiens), …; 360,000 compounds, 0.56% hits; AlphaScreen GST-Six1/His-Eya2 binding, biochemical; stronger effect = lower value; activity change, % (no concentration beside the values); in the data active means activity change below about -65%; inconclusive means mostly about -30% to -63%
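Homogeneous AlphaScreen proximity assay pairing GST-Six1 with His-tagged Eya2 (added as 5X mix: 250 nM and 500 nM) in 50 mM Tris pH 8.0, 300 mM NaCl, 1 mM TCEP. Glutathione donor and nickel acceptor beads; 1 h, 37 °C, dark.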
GALK inh: qHTS Assay for Inhibitors of Human Galactokinase (GALK). Purified GALK, Kinase-Glo residual ATP luminescence. P51570. 270,000 compounds, 0.007% hits. Potency, µM (highest dose often 57.5 µM), for inactives: at the top dose activity change, negative = inhibition, hits mostly inhibitors; further: potency means the concentration at half of the fitted maximal effect
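Luminescence from leftover ATP (Ultra-Glo luciferase/luciferin) served as read-out after a 1 h room-temperature reaction of 5 nM GALK with 35 uM ATP and 100 uM galactose.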
CtBP-E1A blk: qHTS Assay for Inhibitors of the CtBP/E1A Interaction. CtBP / adenovirus E1A interaction (AlphaScreen). AlphaScreen GST-E1A/His-CtBP binding, 1536-well; stronger effect = lower value. activity change, % (test concentration not listed). 340,000 compounds, 0.49% hits. AID 651724, 2012; in the data active means activity change below about -65%; inconclusive means mostly about -30% to -63%
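In 5 uL wells, 23 nL compound meets equimolar GST-E1A and His-CtBP (5X stock 125 nM each) for 2 h, 37 °C. Beads (5X, 50 ug/mL) then 1 h, 37 °C, dark.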
KDM4E inh: qHTS Assay for Inhibitors of Human Jumonji Domain Containing 2E (JMJD2E); Lysine-specific demethylase 4E (Homo sapiens), B2RXH2; JMJD2E catalytic domain, FDH-coupled NADH fluorescence (FDH is formaldehyde dehydrogenase); Potency, µM (titrated, usually from 57.1 µM), for the others: at the top dose activity change, negative = inhibition, actives largely listed as inhibitors; 230,000 compounds, 1.6% hits; active means well fitted inhibition curve with a large enough effect, not every such curve was filed as active; inconclusive means small, poorly fitted or top-dose-only effect, or another doubt; inactive means no such curve, though single readings can be large or run the other way;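 further: potency means the concentration at half of the fitted maximal effect; 0% = wells with enzyme and -100% = buffer wells without enzyme; nearly all actives have a fitted effect of over 50% in size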
Target sequence (B2RXH2 1-337 limits assumed): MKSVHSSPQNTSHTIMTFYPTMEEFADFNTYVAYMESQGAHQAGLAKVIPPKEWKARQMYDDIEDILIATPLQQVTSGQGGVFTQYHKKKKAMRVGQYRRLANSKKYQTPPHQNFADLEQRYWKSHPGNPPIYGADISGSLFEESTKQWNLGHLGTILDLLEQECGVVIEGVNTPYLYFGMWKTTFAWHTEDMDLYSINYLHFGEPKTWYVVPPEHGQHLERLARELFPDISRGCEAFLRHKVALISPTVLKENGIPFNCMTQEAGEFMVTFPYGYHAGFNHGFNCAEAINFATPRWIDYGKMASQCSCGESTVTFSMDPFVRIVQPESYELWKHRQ
Starred values were filed as active, the others as inactive; ? = inconclusive; . = no result given; ! = a repeat was not active; [ ] = another dose, or the depositor's remark. Only a selection was taken, and hits are over-represented in it overall. Unless noted, the call rests on the fitted dose curve; in most records, active means well fitted curve in the direction sought with a large enough effect; inconclusive means small, poorly fitted or top-dose-only effect, or another doubt; inactive means no such curve, though single readings can be large; an effect the other way counts as inactive or inconclusive. Unless noted, on the % scale 0 is the no-effect control and ±100 the full control effect.

SMILES | Eya2 inh | Apoferritin bind | Six1-Eya2 inh | GALK inh | CtBP-E1A blk | KDM4E inh
COc1ccc(NC(=O)CSc2nnc(C)c(=O)n2N)cc1 | 0% | -3% | -1 | 4% | -1 | .
CCOc1ccc(-c2nc3ccc(-c4nc5ccc(N6CCN(C)CC6)cc5[nH]4)cc3[nH]2)cc1 | . | -15% | . | . | . | .
Cc1ccc2oc3c(c(=O)c2c1)C(c1ccc(OCC(N)=O)cc1)N(Cc1ccc2c(c1)OCO2)C3=O (stereo not given) | . | -3% | . | . | . | .
Cn1c(N/N=C/c2ccccc2)nc2sc3c(c2c1=O)CCC3 | 0% | -1% | -71* | 0% | ? | ?
CC(=O)Nc1ccc(NC2=C/C(=N/S(=O)(=O)c3cccs3)c3ccccc3C2=O)cc1 | -6% | -14% | 0 | -1% | -29 | 43%
CCCCC[C@]12Cc3ccccc3C(O1)C1=C(CC(C)(C)CC1=O)O2 | -3%[15.4 µM] | -3%[15.3 µM] | . | . | . | .
Cc1[nH]c2ccccc2c1/C=N/Nc1ccccc1[N+](=O)[O-] | -7% | ? | -69* | 9% | ? | -9%
CCC(NC(=O)CCc1c(C)c2cc3c(-c4ccccc4)coc3cc2oc1=O)C(=O)O (stereo not given) | -10% | -13% | -23 | . | -77* | .
c1cncc(-c2nc(NCCCn3ccnc3)c3ccccc3n2)c1 | ? | -3% | -73* | 1% | -11 | -2%
COC/C=C/C1=CC2=CC(=O)C(C)(OC(=O)c3cnc4ccccc4n3)C(=O)C2=CN1CCN1CCOCC1 (stereo not given) | -4% | -11% | 1 | 2% | -6 | 13µM*!
O=C(O)CN(CC(=O)O)Cc1cc2c(-c3ccccc3C(=O)O)c3cc(CN(CC(=O)O)CC(=O)O)c(=O)cc-3oc2cc1O | . | 336% | . | . | . | 4µM*
CCOC(=O)N1CCC(NC(=O)c2c(C)nn(-c3cccc(C)c3)c2-n2cccc2)CC1 | . | -9% | . | . | . | .
O=C(CSc1cccc2cccnc12)N/N=C/c1cccc(O)c1 | 1% | ? | -20 | 8% | . | ?
C/C(=N\NC(=O)c1ccccc1Cl)c1ccccn1 | -3% | 2% | -91* | . | . | .
O=c1[nH]n2c(=O)c3c([nH]c2c1N=Nc1cccc(Cl)c1)CCC3 | -11% | -13% | ? | 2% | -1 | -4%
N#Cc1cc2c([nH]c1=S)CCCC2 | 5% | -10% | 2 | . | 2 | 1%
CO/N=C(\C(=O)NC1C(=O)N2C(C(=O)OCOC(=O)C(C)(C)C)=C(/C=C\c3scnc3C)CSC12)c1csc(N)n1 (stereo not given) | . | -15% | . | . | . | -7%
CCC[C@@H]1C[C@@]1(CCC)C(NP(=O)(c1ccccc1)c1ccccc1)c1ccc(Cl)cc1 (stereo not given in full) | . | 7% | . | . | . | 25µM*
O=C(Cn1sc2ccccc2c1=O)Nc1ccccc1 | . | . | 12 | . | -25 | .
CC(C)N1CCN(c2ccc(C(=O)c3c(-c4ccc(O)cc4)sc4cc(O)ccc34)cc2)CC1 | . | -6% | . | . | . | .
COc1ccc(-n2c(C)cc(/C=C3\SC(=S)N(Cc4ccco4)C3=O)c2C)cc1 | 4% | -16% | 0 | 2% | -23 | -1%
Oc1c(CN2CCCCC2)ccc2cccnc12 | . | . | -80* | . | -93* | .
O=C(CCSCc1cccc(Cl)c1)NCc1ccccc1Cl | . | -15% | . | . | . | .
O=C(NCC1CCCO1)C(=O)N/N=C/c1cc(Cl)ccc1O (stereo not given) | 10% | -8% | -80* | 11% | -94* | 13µM*
Cc1ccccc1Nc1nc(N)[nH]c(=O)c1N=O | . | . | ? | . | -86* | .
O=C(NCC(c1cccs1)S(=O)(=O)c1cccs1)c1ccc(Cl)cc1 (stereo not given) | . | 5% | . | . | . | .
NC(CCC(=O)NC(CCSC(CC(=O)O)C(=O)O)C(=O)NCC(=O)O)C(=O)O (stereo not given) | . | 3% | . | . | . | 1%
Cc1ccc(NC(=O)CSc2ncc3c(n2)-c2ccccc2N(C)S3(=O)=O)c(Cl)c1 | . | 5% | . | . | . | .
CN(C)c1ccc(N2C(=O)CSC2=S)cc1 | 1% | 2% | -17 | 1% | -17 | 6.3µM*
COc1ccc(C(=S)N2CCOCC2)cc1OC(=O)c1ccccc1Cl | 2% | -8% | -11 | 2% | -10 | .

Screening results from PubChem.
